# From PubChem
# DRD3 antagonist: blocks the human D3 dopamine receptor | max response, negative = inhibition, % | P35462 | AID 652054 | 360,000 tested, 2.5% active | D3R cells, DiscoveRx beta-arrestin luminescence, antagonist mode; stronger effect = lower value; in the data active = max response below about -50%; inconclusive = no clear call, values can overlap the other calls; note: % is set by controls: 0 for no effect and ±100 for the full control effect
# Target sequence (P35462 whole entry, looked up): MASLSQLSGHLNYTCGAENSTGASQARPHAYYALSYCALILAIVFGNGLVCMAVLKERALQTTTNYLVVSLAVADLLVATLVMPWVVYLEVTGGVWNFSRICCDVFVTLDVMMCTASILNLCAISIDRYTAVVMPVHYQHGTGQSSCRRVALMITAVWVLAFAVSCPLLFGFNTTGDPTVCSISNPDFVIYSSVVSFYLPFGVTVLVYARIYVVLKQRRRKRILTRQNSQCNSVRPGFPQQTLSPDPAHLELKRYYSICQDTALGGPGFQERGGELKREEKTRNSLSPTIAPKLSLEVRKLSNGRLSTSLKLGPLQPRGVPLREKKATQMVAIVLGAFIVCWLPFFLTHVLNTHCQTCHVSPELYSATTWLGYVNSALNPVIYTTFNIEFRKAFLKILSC
#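 Cells plated overnight at 1500 cells/well, then exposed to library compounds with dopamine controls for 90 minutes at 37 degrees C. DiscoveRx reagent added for 30–60 minutes at room temperature; luminescence read, quantitative HTS format.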
# D3 ag: D3 dopamine receptor (human) agonism. D3R DiscoveRx beta-arrestin cells, luminescence, 90 min. max activation, %. 410,000 tested, 0.58% active; in the data active = max activation above about 30%; note: 0% is about no effect
#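 Agonist-mode cell screen: cells plated at 1500/well and incubated overnight at 37 °C, then exposed to library compounds for 90 min at 37 °C. Detection reagent was added for 30–60 min at room temperature, and luminescence was read.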
# Integrin act MD: activators of alpha7 integrin expression for muscular dystrophy; alpha7betagal myoblasts, beta-gal FDG fluorescence, 48 h; Potency, µM (highest dose often 38.3 µM), for the others: at the top dose activation, most hits filed as activators; 350,000 tested, 0.064% active; active = well fitted activation curve with a large enough effect; inconclusive = small, poorly fitted or top-dose-only effect; inactive = no such curve, though single readings can be large or run the other way;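 note: potency is the fitted concentration of half-maximal effect; 100% = response of the positive control SU9516; nearly all actives have a fitted effect of over 60% in size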
#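 Alpha7betagal+/- myoblasts (passage 13) were plated 16-24 hr, then exposed to compounds (1:260 dilution of DMSO stock) for 48 hours at 37C. After MPER lysis, β-galactosidase reporter activity was read as FDG fluorescence (ex 480/em 540) after 30 minutes.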
# Starred values were filed as active, the others as inactive; ? = inconclusive; nt = not tested or not shown; [ ] = another dose, or the depositor's remark. A selection: hits, their analogues and other compounds. The true share with any hit is near 2.9%.
SMILES,DRD3 antagonist,D3 ag,Integrin act MD
Cc1ccc(C(=O)NNC(=S)Nc2cccc3ccccc23)s1,-95*,-3,22%
O=C(CCN1CCN(c2ccccc2)CC1)Nc1cccc(Br)c1,-73*,3,-6%
O=C(NCCOc1ccccc1)c1cccc(S(=O)(=O)NCc2ccccc2)c1,-5,11,0%
CCOC(=O)C1(CCc2ccccc2)CCN(Cc2ccc(OC)cc2)CC1,-25,-26,22%
COc1ccc(-c2cc(=O)[nH]c(=S)[nH]2)cc1,-50*,6,5%
CN1C(C(=O)Nc2ccc(C(=O)O)cc2)=C(O)c2ccccc2S1(=O)=O,-11,60*,24%
COc1ccccc1C1CCN(Cc2cccc([N+](=O)[O-])c2)CC1,-95*,-23,-21%
O=C(C[n+]1ccc(C(=O)c2ccccc2)cc1)Nc1cccc([N+](=O)[O-])c1,-95*,-13,nt
CCCCCCCCCCCCCCCCC(C(=O)O)C(O)(CC(=O)O)C(=O)O (centres undefined),nt,40*,nt
Cc1cc(C(=O)N2CCC2(C)C(=O)NS(=O)(=O)c2cccc(OC(F)F)c2)nn1C (centres undefined),0,74*,nt
Cc1cccc(C)c1NC(=O)C(c1ccccc1)N1CCN(C/C=C/c2ccccc2)CC1 (centres undefined),-13,-10,nt
COc1cccc(CNC(=O)c2cccc(S(=O)(=O)N3CCN(c4ccc(F)cc4)CC3)c2)c1,25,0,9%
CCOc1ccc(Nc2nc(Nc3ccc(OCC)cc3)nc(N3CCOCC3)n2)cc1,nt,0,nt
Cc1c(C(=O)Nc2cccc(C(F)(F)F)c2)oc2ccc(S(=O)(=O)N3CCOCC3)cc12,6,64*,4%
CC(CN1CCC(O)CC1)c1ccccc1 (centres undefined),-26,-9,-1%
COc1ccc(-c2cn(CCC(=O)O)c(-c3ccc(Cl)nc3)n2)cc1,37,52*,25%
O=C(c1ccccc1Cl)N1CCNCC1,-5,7,-8%
COc1cccc(C(=O)Nc2ccc(NC(=O)C3C4C=CC(C4)C3C(=O)O)cc2)c1 (centres undefined),2,-8,-9%
C[N+](C)(C)CCC(=O)N1C/C(=C/c2ccccc2)C(=O)/C(=C\c2ccccc2)C1,12,1,-52%
COCCCN1C(=O)C(O)=C(C(=O)c2ccco2)C1c1cccc(Br)c1 (centres undefined),22,5,-24%
Cc1cc(C)nc(NC(=O)c2c(Cl)cccc2Cl)n1,6,-2,2%
COc1ccc(Cl)cc1C(=O)NNC(=O)c1ccc(F)c(S(=O)(=O)N2CCOCC2)c1,-3,4,24%
COc1ccc(-c2sc3ccccc3c2-c2ccc(OCCN(C)C)cc2)cc1,-25,-48,-44%
CC(C)(C)NC(=O)C1CC1(c1ccccc1)c1ccccc1 (centres undefined),0,-5,?
CSc1ncccc1C(=O)NCCc1ccccc1,12,-12,0%
SMILES,DRD3 antagonist,D3 ag,Integrin act MD
Cc1oc(-c2ccccc2F)nc1CN1CCC(C(=O)NC2CC2)CC1,-25,1,-8%
Oc1ccc(Cl)c2cccnc12,-59*,-17,-32%
COc1ccc(S(=O)(=O)NC(C)C(=O)Nc2ccccc2)cc1Cl (centres undefined),5,-1,-18%
CN(CCOc1ccc(Cl)c(Cl)c1)Cc1ccccc1,-93*,-24,0%
CC(=O)c1cccc(NC(=O)Nc2ccc(C(=O)N3CCCC3)cc2)c1,13,8,-37%
CC1(c2ccc(Cl)cc2)NC(=O)N(CC(=O)Nc2ccc3c(c2)OCO3)C1=O (centres undefined),6,1,-6%
CCc1ccc(S(=O)(=O)Nc2ccc3c(c2)n(C)c(=O)c(=O)n3C)cc1,nt,6,nt
COc1ccc(/C=C/C(=O)NC(=S)NNC(=O)Cc2cccs2)cc1,-6,1,-28%
CCN1C(=O)c2ccccc2S(=O)(=O)c2ccc(C(=O)NCCCN(CC(C)C)CC(C)C)cc21,-24,-2,?
O=C(CN1C(=O)CSc2ccc(S(=O)(=O)N3CCOCC3)cc21)NCCCN1CCc2ccccc2C1,-62*,-11,-31%
COc1ccc(C(CNC(=O)COc2ccc(F)cc2Cl)N2CCCCC2)cc1 (centres undefined),-26,-14,4%
COc1ccccc1CNC(=O)c1cc(C2CC2)nc2c1cnn2C(C)C,-28,2,-8%
COc1ccc(C(=O)NC(CO)c2nnc(SCc3ccc(Cl)c(Cl)c3)n2C)cc1 (centres undefined),-28,-3,29%
Cc1ccc(CCNC(=O)c2cc(S(=O)(=O)N3CCCCC3)c[nH]2)cc1,5,12,18%
CCCCn1nnnc1C(c1ccccc1)N1CCN(C/C=C/c2ccccc2)CC1 (centres undefined),-71*,-15,nt
COC(=O)[C@@]12C[C@@H](CC(=O)NCCCN3CCCC3=O)C(=O)N(Cc3ccccc3)C1=CCC(C)(C)C2,1,4,nt
Cc1cccc(N2CCN(C(=O)Cn3ncc4c3-c3cc(C)ccc3OC4)CC2C)c1 (centres undefined),nt,32*,nt
C=CCn1c(N)cc(=O)nc1SCC(=O)N1CCN(c2ccc(F)cc2)CC1,-153*,-8,3%
CCNC(=O)C(C)Oc1ccc(Cl)cc1Cl (centres undefined),7,-5,11%
CCC(CC)c1nnc(NC(=O)Oc2ccccc2)s1,-69*,-3,28%
CC(CCc1ccccc1)NCc1cccc2ccccc12 (centres undefined),-54*,3,-53%
N#CC1CCN(C(=O)c2ccc3c(Cl)c4c(nc3c2)CCCC4)CC1,21,7,-63%
CC(=O)c1sc(N/N=C/c2cccc(O)c2)nc1C,-18,-7,16%
CCCn1c(/C=N/Nc2nc3ccccc3[nH]2)nc2ccccc21,-19,-10,-46%
Cc1nc2c(=O)n(C)c(=O)n(C)c2nc1Cl,-51*,-21,-39%
SMILES,DRD3 antagonist,D3 ag,Integrin act MD
COCCCNC(=O)c1csc([C@@H]2O[C@H](CO)[C@H](O)[C@H](O)[C@H]2O)n1,13,-4,nt
Cn1c(C=O)c(-c2ccc3cc[nH]c3c2)c2ccccc21,15,31*,24%
O=S(=O)(CS(=O)(=O)c1ccccc1)c1ccccc1,-10,-9,-4%
Cc1ccc(CN2CCN(/N=C/c3ccc(O)c(O)c3)CC2)cc1,-64*,-13,-1%
COc1ccccc1CNS(=O)(=O)c1cc(C)ccc1OC,36,1,-6%
C=CCN1C(=O)S/C(=C/c2ccc(Sc3nc4ccccc4[nH]3)o2)C1=O,38,51*,-27%
CC1=NS(=O)(=O)c2cc(Cl)ccc2N1,-5,-3,nt
NNc1nc(Nc2ccccc2)nc(N2CCCCC2)n1,?,-31,-14%
c1ccc(CN2CCN(CCOCCOc3cccc4ccccc34)CC2)cc1,?,-15,-33%
CC(=O)c1c(C)oc2c1cc(NS(=O)(=O)c1ccc(Br)cc1)c1ccccc12,nt,-10,nt
Cc1cc(C)nc(S/C=C/C(=O)c2ccccc2F)n1,-85*,-17,1%
COc1cc(/C=C(\C#N)C(=O)NCC2CCCO2)ccc1OC(=O)c1ccco1 (centres undefined),-53*,-10,6%
Cc1cc(OCCN2CC(C)OC(C)C2)ccc1[N+](=O)[O-] (centres undefined),-24,-6,-19%
O=S(=O)(C/C(=C/CO)S(=O)(=O)c1ccccc1)c1ccccc1,-59*,-34,-65%
